From ChEMBL document CHEMBL1157539, “Thousands of chemical starting points for antimalarial lead identification” (Nature, 2010)

system: Plasmodium falciparum; experiment: GSK_TCMDC: Inhibition of Plasmodium falciparum 3D7 in whole red blood cells, using parasite LDH activity as an index of growth. Test compounds present at 2uM; format: functional

Compound	Inhibition
CN(c1ccc(NC(=O)c2cccc(F)c2)cc1)C1CCCN(Cc2cccc(O)c2)C1.O=C(O)C(F)(F)F (configuration not stated)	85%
Cl.N#Cc1ccc2c(c1)CCN(CCC1CCC(NC(=O)c3ccc(-c4ccccn4)s3)CC1)CC2 (configuration not stated)	92%
O=C(Nc1ccc(-c2ccc(-c3nc4cc(C(F)(F)F)ccc4[nH]3)s2)cc1)c1c[nH]cn1	92%
CC(CN)OCn1cnc2c(N)ncnc21.Cl (configuration not stated)	95%

system: Plasmodium falciparum; experiment: GSK_TCMDC: Inhibition of Plasmodium falciparum Dd2 in whole red blood cells, using parasite LDH activity as an index of growth. Test compounds present at 2uM; format: functional

Compound	Inhibition
CC(C)NCc1ccc(-c2cccc(NC(=O)c3ccc(F)cc3)c2)cc1.O=C(O)C(F)(F)F	7%
CC(=O)Nc1nc(C(=O)Nc2ccc(-c3ccc(-c4nc5cc(F)ccc5[nH]4)cc3)cc2)cs1	33%
CN1CCN(CC(=O)Nc2ccc(-c3cccc(-c4nc5cc(F)ccc5[nH]4)c3)cc2)CC1	100%
O=C(Nc1cccc(-c2cccc(-c3nc4cc(C(F)(F)F)ccc4[nH]3)c2)c1)c1ccoc1	61%
CC(C)CNCc1cccc(-c2cccc(CN(CCCN3CCN(C)CC3)C(=O)CCC3CCCC3)c2)c1.O=C(O)C(F)(F)F	96%
CCC(NCc1ccc(-c2cncc(C(=O)NCC(C)C)c2)cc1)c1ccccc1.O=C(O)C(F)(F)F (configuration not stated)	8%
COc1cc2c(cc1NC(=O)CN1CCN(C(=O)c3ccco3)CC1)oc1ccccc12	96%
C/N=C(/Nc1c(Cl)cccc1Cl)N(C)C.O=C(O)/C=C/C(=O)O	1%
COc1cc2nc(N3CCN(C(=O)c4ccco4)CC3)nc(NCc3ccccc3)c2cc1OC	99%
CCC1CN(S(=O)(=O)c2ccc3c(c2)NC(=O)CC(=O)N3)c2cc(Cl)ccc2O1 (configuration not stated)	65%
Cc1cc(N2CCCC2)nc(Nc2ccc(NC(=O)CC(C)C)cc2)n1	53%
O=C(Nc1ccc(CCNCc2ccccc2)cc1)Nc1ccc(OC(F)(F)F)cc1.O=C(O)C(F)(F)F	22%
Cc1cccc(NC(=O)c2ccc(C(=O)NC3CCN(CC4CCCCC4)CC3)cc2)c1.O=C(O)C(F)(F)F	18%
O=C(Nc1cccc(-c2nn3ncccc3c2-c2ccnc(Nc3ccc(N4CCOCC4)cc3)n2)c1)c1c(F)cccc1F	75%
CC(C)=C(C(=O)OCc1ccccc1)N1C(=O)[C@@H](NC(c2ccccc2)(c2ccccc2)c2ccccc2)[C@H]1[S+]([O-])CC(=O)OC(C)(C)C (some centres not stated)	78%
COC(=O)C(Cc1ccccc1)NC(=O)NC1CCN(c2ccnc(Nc3ccc(F)cc3)n2)C1 (configuration not stated)	14%
O=C(NCc1ccc(C(F)(F)F)cc1)c1cccc(-c2nnc(-c3cccc(-c4cncnc4)c3)o2)c1	79%

Compound	Inhibition
N#CN1CC[C@H](CS(=O)(=O)c2cccc(Br)c2)C1	74%
COc1ccc2nccc(NC(=O)N3CCC(NCCOc4cc(F)cc(F)c4)CC3)c2n1.O=C(O)C(=O)O	38%
O=C(O)C(F)(F)F.c1cc(CN2CCN(CCN3CCOCC3)CC2)cc(-c2ccc(-c3nc4ccccc4[nH]3)cc2)c1	100%
CCc1cn2c3c(cc(C(=O)N[C@@H](Cc4ccccc4)[C@H](O)CNCc4ccccc4C)cc13)N(C)S(=O)(=O)CC2.O=CO	98%
Cl.Cl.N=C(N)c1ccc(-c2cc(-c3cccc(C(=N)N)c3)on2)cc1	45%
CCC(=O)Oc1ccc(NC(=O)c2cccc(OC)c2)cc1	3%
COc1cccc(OC)c1-c1ccccc1NC(=O)N1CCCc2cc(C)ccc21	84%
CC(C)(C)N1CCC(N(Cc2ccc(-c3ccc(C(F)(F)F)cc3)cc2)C(=O)Cn2c(CCc3cccc(F)c3F)nc(=O)c3cccnc32)CC1.O=C(O)C(O)C(O)C(=O)O	53%
CC(=O)Nc1ccc(COc2ccc(Nc3ccnc4cc(-c5ccccn5)ccc34)cc2)cc1.Cl	94%
COc1ccc2[nH]c(C)cc(=NN=Cc3ccccc3Cl)c2c1	100%
CC(C)(C)c1cc(NC2CC2)nc(-c2ccccn2)n1	79%
Cc1cc(NC(=O)c2ccc(S(=O)(=O)N(Cc3ccccc3)C(C)C)cc2)no1	67%
Cc1onc(-c2ccccc2)c1-c1nc(NC2CCCC(C)C2)no1 (configuration not stated)	46%
COc1cc2nc(NCCN3CCOCC3)n3nc(-c4ccccc4)nc3c2cc1OC	98%
Cl.Cn1c2ccccc2c2c3ccccc3c(CNC(CO)(CO)CO)cc21	78%
COc1ccccc1N1CCN(Cc2c(O)ccc3cc(Br)ccc23)CC1	75%
